# A549 tox-1 – A549 cytotoxicity, counter-screen for Nrf2 inhibitors. A549 ARE-Fluc cells, CellTiter-Fluor viability, 18-24 h. Potency, µM (doses to about 46 µM), usual class: inhibitors. hit rate 0.16% among 390,000. AID 504648
#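 A549 ARE_Fluc cells in 5% FBS OPTI-MEM were exposed to compounds in concentration-response for 18-24 h at 37 deg C. Viability was read by CellTiter-Fluor fluorescence (Ex 405/Em 525) after 30 min, before the luciferase read.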
# KB-V1 cytotox – kills drug-selected multidrug resistant KB-V1 cells | Potency, µM (top dose mostly 46.1 µM), usual class: cytotoxic | AID 1347076 | KB-V1 MDR cells viability, CellTiter-Glo, 72 h | hit rate 3.4% among 400,000; also: nearly all actives have a fitted effect of over 60% in size
#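 Drug-selected KB-V1 cells, grown in DMEM lacking phenol red with 10% FBS, receive compound titrations; after three days at 37 degrees C, surviving cell ATP is quantified by CellTiter-Glo luminescence and responses normalized and curve-fitted.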
# PI4K2A block – PI4K2A (human) kinase inhibition; Q9BTU6; purified PI4K2A, ADP-Glo luminescence, 1 h; hits give low values; activity change, negative = inhibition, % at 76.9 µM; hit rate 0.13% among 420,000; AID 1346378; in the data active = activity change below about -50%; inconclusive = mostly about -30% to -49%
# Target sequence (Q9BTU6 whole entry, looked up): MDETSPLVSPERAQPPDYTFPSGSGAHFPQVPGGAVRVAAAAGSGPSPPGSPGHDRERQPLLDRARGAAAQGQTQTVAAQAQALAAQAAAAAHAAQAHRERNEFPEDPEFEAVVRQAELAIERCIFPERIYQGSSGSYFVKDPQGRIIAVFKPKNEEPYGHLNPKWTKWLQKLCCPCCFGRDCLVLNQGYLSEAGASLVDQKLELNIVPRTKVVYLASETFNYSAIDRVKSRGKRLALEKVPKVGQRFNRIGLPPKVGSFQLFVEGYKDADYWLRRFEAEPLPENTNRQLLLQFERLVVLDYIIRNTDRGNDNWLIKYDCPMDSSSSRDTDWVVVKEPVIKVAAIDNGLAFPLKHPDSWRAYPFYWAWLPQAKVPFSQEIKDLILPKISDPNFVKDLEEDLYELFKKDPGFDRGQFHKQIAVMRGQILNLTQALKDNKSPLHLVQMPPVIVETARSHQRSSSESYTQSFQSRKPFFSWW
#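 ADP-Glo luminescence measured ADP generated by PI4K2A enzyme (4 ug/mL before mixing) with 1.2 mM PI substrate (pre-mix) and 300 microM ATP (pre-mix). Tris pH7.5 buffer with MgCl2, Triton X-100; 1 h reaction at ambient temperature.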
# Nrf2 block – inhibitors of Nrf2 signaling | A549 ARE-Fluc reporter, luciferase luminescence, 18-24 h | Potency, µM (highest dose often 46 µM), most hits filed as inhibitors | hit rate 2.1% among 360,000 | AID 504444; also: nearly all actives have a fitted effect of over 60% in size
#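 Concentration-response testing used A549 ARE_Fluc cells at 5000 cells/well. Following an 18-24 h compound incubation, viability was read by fluorescence (Ex 405/Em 525) and luciferase output by luminescence.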
# KB-3-1 tox – kills parental KB-3-1 adenocarcinoma cells. KB-3-1 viability, CellTiter-Glo ATP luminescence, 72 h. Potency, µM (titrated, usually from 46.1 µM), usual class: cytotoxic. hit rate 1.4% among 400,000; also: nearly all actives have a fitted effect of over 60% in size
#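 Parental KB-3-1 viability, qHTS format: 72 h compound exposure, 37 °C; CellTiter-Glo; media-only wells and DMSO plates as controls; concentration-effect fits on corrected data.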
# Giardia kill – kills Giardia lamblia; hit rate 0.15% among 340,000; Giardia lamblia trophozoite viability; activity change, % at 7.66 µM, hits read low; in the data active = activity change below about -80%; inconclusive = between about -30% and that limit;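 also: parasites exposed to compound for two days anaerobically before the ATP read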
#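 Giardia trophozoites, 100 cells per well, were exposed to compounds for 48 hrs at 37 deg C under anaerobic conditions; viability was then read as ATP content by bioluminescence after 15-30 min at room temperature.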
# FLuc counter 3 – firefly luciferase inhibition, Nrf2 hit validation; hit rate 4% among 1,400; shares compounds with Nrf2 block; Potency, µM (top dose mostly 57.5 µM), actives largely listed as inhibitors; purified firefly luciferase, luminescence inhibition; also: nearly all actives have a fitted effect of over 65% in size
# A549 tox-2 – toxic to A549 ARE-Fluc cells in Nrf2 counterscreen | shares compounds with Nrf2 block | Potency, µM (highest dose often 46.1 µM), hits mostly inhibitors | A549 ARE-Fluc cells, cytotoxicity counterscreen | hit rate 2% among 1,400;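 also: cells exposed to compounds for 18 to 24 hours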
# Nrf2 ARE inh – Nrf2 inhibition confirmed, A549 ARE-luciferase. shares compounds with Nrf2 block. hit rate 74% among 1,400. AID 720524. A549 ARE-firefly luciferase reporter, luminescence. Potency, µM (doses to about 46.1 µM), most hits filed as inhibitors; also: nearly all actives have a fitted effect of over 65% in size
# A number is an active result; – = inactive; ? = inconclusive; · = not tested or not shown; [ ] = remark or other dose. Shown are actives, neighbours in structure and some others; about 5.7% of the full set was active somewhere. Unless noted, calls follow the shape of the dose curve; as a rule, active = well fitted curve in the direction sought with a large enough effect; inconclusive = small, poorly fitted or top-dose-only effect, or another doubt; inactive = no such curve, though single readings can be large; an effect the other way counts as inactive or inconclusive.
SMILES,A549 tox-1,KB-V1 cytotox,PI4K2A block,Nrf2 block,KB-3-1 tox,Giardia kill,FLuc counter 3,A549 tox-2,Nrf2 ARE inh
CC(CC(=O)Nc1ccc(Cl)c(S(=O)(=O)N2CCOCC2)c1)c1ccccc1 (centres undefined),–,2.1µM,–,7.3µM,4.6µM,–,–,–,3.3µM
CCCCCCCCN1C(=O)[C@H](CC(=O)N2CCN(C(=O)c3ccco3)CC2)C[C@@]2(C(=O)OC)CC(C)(C)CC=C12,·,?,–,·,–,·,·,·,·
C=CCNCc1cccn1-c1sc2c(c1C#N)CCCC2,·,–,–,–,–,–,·,·,·
COC(=O)[C@]12C[C@H](CC(=O)NCc3ccc(C)o3)C(=O)N(CCc3ccc(OC)c(OC)c3)C1=C[C@H](C1CCCC1)O[C@@H]2C,·,·,–,·,·,·,·,·,·
COc1ccc(-n2c(SCC(N)=O)nnc2-c2ccc(NS(=O)(=O)c3ccc(C)cc3)cc2)cc1,–[1.84 µM],–,–,–,–,–,·,·,·
CNC(=S)Nc1ccc(N2CCN(c3ccc(C(F)(F)F)cn3)CC2)nc1,–,–,–,4.11µM,–,–,–,–,6.51µM
Cc1ccc(S(=O)(=O)c2cccc(S(=O)(=O)N3CCCC3)c2)cc1S(=O)(=O)N1CCCC1,–,2.6µM,–,8.2µM,21µM,–,–,–,21µM
CCOC(=O)c1cc(C)n(CC2CCC(C(=O)Nc3ccc(Cl)cc3)CC2)c1C (centres undefined),?,·,–,8.2µM,·,·,–,–,13µM
COc1cccc(CNC(=O)c2cccc(S(=O)(=O)N3CCN(c4ccc(F)cc4)CC3)c2)c1,–,?,–,?,–,–,–,–,?
CCc1ccc(OC(C)c2nc(-c3ccc(-n4cccc4)cc3)no2)cc1 (centres undefined),–,·,–,8.2µM,·,·,–,–,8.2µM
O=C(Nc1ccccc1)N1CCN(c2ccc(C(F)(F)F)cn2)CC1,–,8.2µM,–,6.51µM,?,–,–,–,9.2µM
COC(=O)c1cccc(Cn2ccc3ccc(-c4ccc5ccn(C(=O)c6ccccc6OC)c5c4)cc32)c1,·,·,–,·,·,·,·,·,·
O=C(Nc1ccc(F)cc1F)N1CCCN(c2ccc(C(F)(F)F)cn2)CC1,–,?,–,6.51µM,?,–,–,–,8.2µM
Cn1c(=O)c2[nH]c(CCCCCCCCc3nc4ccccc4[nH]3)nc2n(C)c1=O,–,–,–,8.2µM,–,–,–,–,·
O=C1c2cccc3cc([N+](=O)[O-])cc(c23)C(=O)N1CCN1CCCC1,?,?,–,1.8µM,?,–,–,?,?
O=C(Nc1nc(-c2ccccc2)cs1)c1ccc(N2CCOCC2)c([N+](=O)[O-])c1,?,1.8µM,–,4.6µM,?,–,?,?,7.3µM
COc1cc(C2CC(=O)c3c([nH]c(C(=O)OCCOC(C)C)c3C)C2)cc(OC)c1OC (centres undefined),?,–,–,4.61µM,–,–,–,–,9.2µM
COc1ccc(CNCCC(c2ccc3c(c2)OCO3)c2ccccc2OC)cc1 (centres undefined),–,?,–,–,–,·,·,·,·
COC(=O)[C@]12CCCCC=C1N(Cc1ccc(OC)cc1)C(=O)[C@@H]2CC(=O)N1CCCC1,·,·,–,·,·,·,·,·,·
COc1ccc2c(c1)/C(=C\c1cccc(/C=C3/C(=O)Nc4ccc(OC)cc43)n1)C(=O)N2,–,–,–,8.2µM,1.8µM,–,?,–,?
COC(=O)CNC(=O)CNC(=O)c1nn(-c2ccc(OC)c(Cl)c2)c(=O)c2ccccc12,–,–,–,–,–,–,·,·,·
C[C@@H]1CN([C@H](C)CO)C(=O)c2cc(NC(=O)Nc3ccccc3)ccc2O[C@@H](C)CCCCO[C@H]1CN(C)S(=O)(=O)c1ccc(F)cc1,·,·,–,·,·,·,·,·,·
O=C(Nc1ccc(-c2csc(Nc3ccccc3)n2)cc1)c1cccc(C(F)(F)F)c1,–,–,–,9.2µM,?,–,–,–,15µM
COc1ccc(NS(=O)(=O)c2cccc(NC(=O)c3ccc(S(=O)(=O)N4CCCCCC4)cc3)c2)cc1,?,?,–,5.8µM,20.6µM,–,–,–,5.8µM

# High-throughput results deposited in PubChem BioAssay by National Center for Advancing Translational Sciences (NCATS).
